FMDV inh – High Throughput Screening for Foot and Mouth Disease Virus Antivirals. FMDV antiviral cell-based qHTS. Potency, µM (titrated, usually from 57.9 µM), inactives show at the highest dose activity change, negative = inhibition, most hits filed as inhibitors. 410,000 compounds, 1.2% hits; calls by dose curve; tested in HEK293T cells; further: read-out not given here; potency means the concentration at half of the fitted maximal effect; nearly all actives have a fitted effect of over 45% in size
HCV inhibitor – qHTS Assay for Inhibitors of Hepatitis C Virus (HCV); Huh7.5.1 HCVcc-Cre infection, luciferase reporter, 44 h; Potency, µM (series often up to 41.8 µM), for inactives: top-dose activity change, negative = inhibition, actives largely listed as inhibitors; 340,000 compounds, 3.4% hits; AID 651820, 2012; further: potency means the concentration at half of the fitted maximal effect
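Infectious HCV cell culture screen: compound-treated cells (1,000/well, pre-plated 4 h) are infected with HCVcc-Cre at roughly 0.5 moi and grown 44 h. Infection is quantified by luciferase signal after 15 min substrate incubation at room temperature.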
Giardia FBPA inh – qHTS Assay for Inhibitors of Fructose-1,6-bisphosphate Aldolase from Giardia Lamblia; Potency, µM (highest dose often 59.6 µM), inactives show at the highest dose activity, negative = inhibition, hits mostly inhibitors; A8B2U2; purified Giardia FBPA; 290,000 compounds, 0.71% hits; further: potency means the concentration at half of the fitted maximal effect; nearly all actives have a fitted effect of over 55% in size
Target sequence (A8B2U2 whole entry, looked up): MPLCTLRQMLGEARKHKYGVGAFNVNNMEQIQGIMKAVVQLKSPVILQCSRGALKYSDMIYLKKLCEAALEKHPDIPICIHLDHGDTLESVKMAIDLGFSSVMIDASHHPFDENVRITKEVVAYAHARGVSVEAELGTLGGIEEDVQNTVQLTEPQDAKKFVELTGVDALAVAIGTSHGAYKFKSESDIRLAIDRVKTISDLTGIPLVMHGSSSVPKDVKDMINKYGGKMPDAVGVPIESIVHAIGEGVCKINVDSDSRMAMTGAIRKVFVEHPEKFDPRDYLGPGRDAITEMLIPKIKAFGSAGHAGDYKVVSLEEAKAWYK
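40 nM FBPA preincubated 10 min at RT with compound (up to 57.5 uM final), then substrate plus GAPDH/TPI/NAD/arsenate coupling and diaphorase/resazurin added. Fluorescence read after 20 min at RT, 525/598 nm.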
Marburg entry inh – qHTS for inhibitors of binding or entry into cells for Marburg Virus; Marburg virus pseudotyped entry inhibition, cell reporter; Potency, µM (series often up to 37.8 µM), for inactives: at the highest dose activity change, negative = inhibition, usual class: inhibitors; 300,000 compounds, 1.8% hits; calls by dose curve; tested in HEK293 cells; further: potency means the concentration at half of the fitted maximal effect
LASV entry inh – qHTS for Inhibitors of binding or entry into cells for Lassa Virus; Potency, µM (top dose mostly 37.9 µM), inactives show at the highest dose activity change, negative = inhibition, hits mostly inhibitors; 300,000 compounds, 1.2% hits; Lassa virus pseudotype entry inhibition, cell reporter; calls by dose curve; tested in HEK293 cells; further: potency means the concentration at half of the fitted maximal effect; nearly all actives have a fitted effect of over 50% in size
HCMV antiviral – qHTS Assay for inhibitors of the human cytomegalovirus (HCMV). 410,000 compounds, 4.5% hits. HFF cells, HCMV-luciferase reporter, 72 h; hits give low values. activity change, negative = inhibition, % at 57.5 µM; in the data active means activity change below about -60%; inconclusive means no clear call, values can overlap the other calls; inactive means above about -39%
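Steps: HFFs plated, 16 h 37C; compounds added; HCMV-luciferase added to MOI 1 PFU/cell; 72 h 37C; OneGlo reagent, 5 min room temperature; luminescence read, normalized to controls.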
Starred values were filed as active, the others as inactive; ? = inconclusive; nt = no result given; [ ] = another dose, or the depositor's remark. The list is not random: actives were taken first. Their share in the collection is about 8.3%. Unless noted, the call rests on the fitted dose curve; in most records, active means well fitted curve in the direction sought with a large enough effect; inconclusive means small, poorly fitted or top-dose-only effect, or another doubt; inactive means no such curve, though single readings can be large; an effect the other way counts as inactive or inconclusive. On the % scale 0 is the no-effect control and ±100 the full control effect.

SMILES | FMDV inh | HCV inhibitor | Giardia FBPA inh | Marburg entry inh | LASV entry inh | HCMV antiviral
CCc1ccccc1NC(=O)C(=O)NCCCN1CCOCC1 | 12% | nt | nt | 0%[46.1 µM] | 11%[46.1 µM] | -5
COc1ccc(OC)c(NC(=O)c2cccc(NC(=O)c3ccccc3)c2)c1 | -8% | 10µM* | -1% | ? | ? | ?
CC(=O)c1ccc2c3c(cccc13)CC2 | -5% | -15% | -11% | 17%[46.1 µM] | -2% | 13
Cc1cccc(C(=S)N2CCOCC2)n1 | -24% | 16% | nt | nt | nt | -11
CC(C)OCCCNc1ncnc2c1[nH]c1ccccc12 | 18µM* | 2.5µM* | 1% | ? | ? | -75*
CCCCC(CC)CNC(=O)CN(C)S(=O)(=O)c1ccc2c(c1)c(=O)n(C)c(=O)n2C (stereo unspecified) | -8% | nt | nt | 22%[46.1 µM] | -10%[46.1 µM] | ?
C=CCNC(=O)Cc1c(OC)ccc2cc(Br)ccc12 | ? | 10µM* | 12% | -27%[46.1 µM] | nt | -32
CCC(=O)N1N=C(c2cccs2)CC1c1ccc(OC)cc1 (stereo unspecified) | 23% | ? | 3% | nt | nt | 91
CC(=O)c1c(C)oc2ccc(N(C(C)=O)S(=O)(=O)c3ccc(Cl)c([N+](=O)[O-])c3)cc12 | 35µM* | 5% | 1% | -24%[46.1 µM] | -29% | 10
O=c1c(-c2cc(F)cc(F)c2)nc2cncnc2n1Cc1ccccc1 | -14% | nt | 2% | nt | nt | nt
COc1ccc(CNC(=O)CC(c2ccc(OC)c(OC)c2)N2Cc3ccccc3C2=O)cc1 (stereo unspecified) | 0% | nt | nt | nt | -5%[46.1 µM] | -9
CCc1ccc(NC(=O)COc2ccc(F)cc2C(=O)c2cnn(-c3ccccc3)c2)cc1 | 10% | ? | -2% | ? | -27% | -102*
COc1ccccc1NC(=O)COc1ccc(-c2nn(C)c(=O)c3ccccc23)cc1 | 18µM* | ? | nt | -3%[46.1 µM] | -7%[46.1 µM] | 50
COC1=CC(=O)C(O)=C/C1=C\C=C\c1ccccc1 | 40µM* | nt | 22µM* | nt | nt | nt
Cc1cc(C)c[n+](CC(=O)c2cc3ccccc3oc2=O)c1 | 0% | 1% | -4% | 4% | 18% | -98*
O=S(=O)(Cc1ccccc1)c1cnc2ccccc2n1 | 11µM* | 5% | -7% | -14% | -13% | -33
Cc1cccc(N2CCN(c3ncnc4c3nc3n4CCCCC3)CC2C)c1 (stereo unspecified) | 2.2µM* | nt | nt | nt | ? | -98*
O=[N+]([O-])c1cc2c(cc1/C=N/Nc1nc(Nc3ccccc3)nc(N3CCCCC3)n1)OCO2 | -4% | ? | 7% | -26% | 1% | -75*
Cc1ccc(C)c(Nc2nnc(-c3ccc(C)c(S(=O)(=O)N4CCN(C)CC4)c3)c3ccccc23)c1 | -14% | nt | nt | -16%[46.1 µM] | ? | -6
CCCC(CCC)C(=O)NC1CC(=O)N(c2ccc3c(c2)OCCO3)C1 (stereo unspecified) | -6% | nt | nt | nt | 20%[46.1 µM] | 19
Cn1c(C=O)c(C#Cc2ccccc2)c2ccccc21 | -1% | 7.9µM* | nt | nt | nt | 21
CCOc1cc(/C=C(/C#N)c2nc3ccccc3[nH]2)ccc1Oc1ccc([N+](=O)[O-])cn1 | nt | ? | -15% | ? | ? | -22
O=C(c1ccc(Cl)cc1)N1CCCCC(Sc2nnc(-c3ccc4c(c3)OCO4)o2)C1=O (stereo unspecified) | 10µM* | -2% | -1% | ? | ? | -67*
Cc1cc(C)n2nc(C(=O)NC(c3ccccc3)c3ccccc3)nc2n1 | -21% | ? | 2% | ? | ? | -74*
O=C1Nc2ccccc2S/C1=C/c1cccs1 | 0% | 6.3µM* | 2% | 9%[46.1 µM] | -4%[46.1 µM] | 72
SMILES | FMDV inh | HCV inhibitor | Giardia FBPA inh | Marburg entry inh | LASV entry inh | HCMV antiviral
Oc1ccc(Br)cc1-c1cc(-c2ccccc2Cl)[nH]n1 | 21% | 7.9µM* | 3% | nt | nt | 0
O=C(Nc1cccn2ncnc12)C(F)(F)F | -17% | 8% | 0% | ? | -1% | -15
CC(=O)c1c(C(C)=O)c(C)n(-c2cccc([N+](=O)[O-])c2)c1C | -14% | -8% | 6% | 32% | 20% | -15
Cc1ccc(C(=O)COC(=O)c2cccs2)cc1 | 22µM* | 13% | 5% | ? | -17% | 36
CCOC(=O)c1c(NC(=O)Cc2cccs2)sc(C)c1C | nt | 35µM* | 7% | -16% | -4% | -21
Cc1ccc2nc(N3CCC(C(=O)NC4CCCCC4)CC3)sc2c1 | -17% | ? | nt | nt | nt | -14
O=C1NC(=O)c2cc(Nc3ccc(F)cc3)c(Nc3ccc(F)cc3)cc21 | -9% | nt | -10% | nt | nt | nt
O=C(Nc1ccc(Cc2ccncc2)cc1)C1CCC(N2C(=O)C3C4C=CC(C5CC45)C3C2=O)CC1 (stereo unspecified) | 14µM* | 8.9µM* | 11% | ? | ? | -85*
CCCCCCCC1=Cc2ccccc2C(C(C(=O)OC)C(=O)OC)N1C(=O)OC (stereo unspecified) | nt | nt | 4%[12.9 µM] | -2%[14.2 µM] | nt | nt
CCc1nn(CC(=O)NCCCN(CC)Cc2ccccc2)c(=O)c2cc3sccc3n12 | nt | -10% | 5% | ? | -1% | -30
C#CCN1C(=O)CC[C@@H](S(=O)(=O)c2ccccc2)[C@@H]1c1ccccc1 | nt | nt | nt | nt | nt | 1
COc1cccc(COCCN2CCN(S(=O)(=O)c3ccccc3)CCC2=O)c1 | nt | nt | -1% | nt | nt | nt
CC(NCc1ccncc1)C12CC3CC(CC(C3)C1)C2 (stereo unspecified) | -21% | 8% | -7% | 2%[46.1 µM] | -17% | -11
COC(=O)NC(c1ccccc1)[C@@]1(C(=O)OC)CCCC1=O (stereo partly specified) | nt | nt | 1%[12.9 µM] | nt | nt | nt
C=Cc1ccc(N=Cc2c(O)ccc3ccccc23)cc1 | -3% | -4% | 14µM* | -21%[46.1 µM] | -24%[46.1 µM] | -17
